In PubChem BioAssay (NCATS):
Results filed as inconclusive are left out. Where a call stands in place of a potency, no number is given. Values without a mark were called inactive. Calls of active or inactive are those of the source. The call rests on the fitted dose curve; in most records, active means well fitted curve in the direction sought with a large enough effect; inconclusive means small, poorly fitted or top-dose-only effect, or another doubt; inactive means no such curve, though single readings can be large; an effect the other way counts as inactive or inconclusive.

Assays:
[1] = biological target: Aldehyde dehydrogenase, mitochondrial (Homo sapiens) (UniProt P05091); test: qHTS for Inhibitors of the Aldehyde Dehydrogenase Family (ALDH2) Primary screen (AID 2061308); further: nearly all actives have a fitted effect of over 55% in size
[2] = biological target: Retinaldehyde dehydrogenase 3 (Homo sapiens) (UniProt P47895); test: qHTS for Inhibitors of the Aldehyde Dehydrogenase Family (ALDH1A3) Primary screen (AID 2061315)

Compound	Potency [1]	Potency [2]	activity change, negative = inhibition [1]	activity change, negative = inhibition [2]
C=C1CC[C@H]2C(=C)CC[C@H]3C(=C)C(=O)O[C@@H]3[C@@H]12	inactive	inactive	–	–
O=S(=O)(c1ccc2c(c1)OCCO2)N1CCN(S(=O)(=O)c2c(Cl)cc(C(F)(F)F)cc2Cl)CC1	inactive	inactive	–	–
CCOC(=O)c1ccc(-n2c(C)cc(-c3nnc4n3CCCCC4)c2C)cc1	inactive	inactive	–	–
FC(F)(F)c1ccccc1-c1nc(NCc2cccs2)c2ccccc2n1	inactive	inactive	–	–
O=C1CN(S(=O)(=O)c2ccc3c(c2)OCCO3)CCN1S(=O)(=O)c1c(F)cccc1F	inactive	inactive	–	–
CCCn1c(-c2ccc(F)cc2)nc2c(NCCCN3CCOCC3)nc(C)nc21	inactive	inactive	–	–
COc1ccc(C(=O)Nc2ccc(-c3nc4ccccc4[nH]3)cc2)cc1Br	inactive	inactive	–	–
CCOC(=O)c1nn(-c2ccccc2)c(=O)c2c(N)sc(C)c12	inactive	inactive	–	–
Clc1cccc(-c2ccc3ncnc(NCc4cccnc4)c3c2)c1	inactive	inactive	–	–
CC1=C(C(=O)N(C)C)C(c2ccccc2Br)N=C(Nc2nc3ccccc3o2)N1 (centres undefined)	inactive	inactive	–	–
Cc1ccc(C2N=C(Nc3nc4ccccc4o3)NC3=C2C(=O)CCC3)s1 (centres undefined)	inactive	inactive	–	–
Cn1c2cc(B(O)O)sc2c2cnn(Cc3c(F)cccc3Cl)c(=O)c21	inactive	inactive	–	–
CN(C)c1cccc(-c2cc(N3CCC(C(N)=O)CC3)ncn2)c1	inactive	inactive	–	–
FC(F)(F)c1cc(-c2nc3ccccc3s2)cc(C(F)(F)F)c1	inactive	inactive	–	–
COc1cccc(-c2ccc(=O)n(CC(=O)NCCc3ccccc3)n2)c1	inactive	inactive	–	–
N#Cc1cccc(NC(=O)Nc2nnc(-c3ccncc3)s2)c1	inactive	inactive	–	–
Cn1nnnc1Sc1ncnc2scc(-c3cccc(C(F)(F)F)c3)c12	inactive	inactive	–	–
Cc1ccc(-c2ccc(=O)n(CC(=O)N(C)C(C)c3cccs3)n2)cc1 (centres undefined)	inactive	inactive	–	–
CC(Nc1nc(-c2ccccc2C(F)(F)F)nc2ccccc12)c1ccc(-c2ccncc2)cc1 (centres undefined)	inactive	inactive	–	–

Compound	Potency [1]	Potency [2]	activity change, negative = inhibition [1]	activity change, negative = inhibition [2]
CC(=O)Nc1sc2c(c1-c1ccc(Cl)cc1)CCNC2	inactive	inactive	–	–
COc1ccc(C2=Nn3c(nnc3-c3ccccc3OC)SC2)cc1OC	inactive	inactive	–	–
Cc1cc(N[S+](=O)([O-])c2ccc(NC(=O)Cc3cccc(Cl)c3Cl)cc2)no1	inactive	inactive	–	–
O=C1c2ccccc2C(=O)N1c1ccc(O)cc1	inactive	inactive	–	–
COc1cccc(CNc2ccc(S(=O)(=O)Nc3ncc(C)s3)cc2)c1O	inactive	inactive	–	–
Cc1ccc(-c2nc3ccccc3[nH]2)cc1NC(=O)c1ccc(-c2cccc(Cl)c2)o1	inactive	inactive	–	–
O=C1C[C@]23C=CCN4CCC5c6cc7c(cc6N1[C@@]5(CC2)C43)OCO7 (some centres undefined)	inactive	inactive	–	–
COC(=O)[C@H](O)[C@H]1C(C)(C)[C@H](OC(C)=O)[C@@]2(O)C(=O)[C@]1(C)C1CC[C@]3(C)C(CC(=O)O[C@H]3c3ccoc3)[C@]13O[C@@H]32 (some centres undefined)	inactive	inactive	–	–
Cc1cc(NC(=O)Nc2nnc(-c3cccnc3)s2)ccc1Cl	inactive	inactive	–	–
CC1OC(OC2C(O)COC(O[C@@H]3[C@@H](O)[C@@H](O)[C@H](OC4C(OC(=O)[C@]56CCC(C)(C)CC5C5=CCC7[C@@]8(C)C[C@H](O)[C@H](OC9OC(CO)C(O)C(O)C9O)[C@@](C)(CO)C8[C@H](O)C[C@@]7(C)[C@]5(C)CC6)OCC(O)C4O)O[C@H]3C)C2O)C(O)C(O)C1O (some centres undefined)	–	–	13.1% [at 11.2 µM]	4.77% [at 11.2 µM]
NC(=O)C1CCN(c2ncc(Br)cn2)CC1	inactive	inactive	–	–
Cc1ccc(C)c(SC2=CS(=O)(=O)c3ccccc32)c1	inactive	inactive	–	–
N#Cc1cccc(NS(=O)(=O)c2ccc3c(c2)CCC(=O)N3)c1	inactive	inactive	–	–
Cc1ccc(-c2ccc(=O)n(CC(=O)N(C)CCN(C)C)n2)cc1	inactive	inactive	–	–
CC1(C)CC[C@]2(C(=O)O[C@@H]3O[C@H](CO[C@@H]4O[C@H](CO[C@@H]5O[C@H](CO)[C@H](O)[C@H](O)[C@H]5O)[C@@H](O)[C@H](O)[C@H]4O)[C@@H](O)[C@H](O[C@@H]4O[C@H](CO)[C@@H](O)[C@H](O)[C@H]4O)[C@H]3O)[C@H](O)C[C@]3(C)C(=CCC4[C@@]5(C)CC[C@H](O[C@@H]6OC[C@@H](O)[C@H](O)[C@H]6O)[C@@](C)(C(=O)O)C5CC[C@]43C)[C@@H]2C1 (some centres undefined)	–	–	13.7% [at 11.2 µM]	11.1% [at 11.2 µM]
COc1ccc(CCNC(=O)Cn2nc(-c3ccc(C)cc3)ccc2=O)cc1OC	inactive	inactive	–	–
CCOc1ccc(CCNC(=O)c2ccc(C3(C(F)(F)F)N=N3)cc2)cc1OCC	inactive	inactive	–	–
CC(=O)Nc1sc2c(c1-c1cccs1)CCNC2	inactive	inactive	–	–
